# Results as given in PubChem BioAssay (NCATS).
# Several values for one entry are separate records, joined by “and”; a condition that tells them apart may be missing. Equal values may be shown once. Inconclusive results are not listed. Entries that show only a call come without a potency. Where a structure was tested more than once in an assay, its records may differ in their call. Activity calls are given as the source filed them. Calls come from the whole dose curve; as a rule, active = well fitted curve in the direction sought with a large enough effect; inconclusive = small, poorly fitted or top-dose-only effect, or another doubt; inactive = no such curve, though single readings can be large; an effect the other way counts as inactive or inconclusive.
# Key:
# [1] = target: Rap guanine nucleotide exchange factor 3 (Homo sapiens) (UniProt O95398); assay: Confirmatory qHTS for agonist of cAMP-regulated guanine nucleotide exchange factor 3 (EPAC1) (AID 1645881); conditions: EPAC1 Rap1B BODIPY-GDP exchange fluorescence; series mostly up to 154 µM; note: nearly all actives have a fitted effect of over 75% in size; note: potency is the fitted concentration of half-maximal effect;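 for activation: EPAC1 catalysed release of BODIPY-GDP from Rap1B seen as fluorescence loss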
# Sequence of Rap guanine nucleotide exchange factor 3 (Homo sapiens) (O95398 whole entry, looked up): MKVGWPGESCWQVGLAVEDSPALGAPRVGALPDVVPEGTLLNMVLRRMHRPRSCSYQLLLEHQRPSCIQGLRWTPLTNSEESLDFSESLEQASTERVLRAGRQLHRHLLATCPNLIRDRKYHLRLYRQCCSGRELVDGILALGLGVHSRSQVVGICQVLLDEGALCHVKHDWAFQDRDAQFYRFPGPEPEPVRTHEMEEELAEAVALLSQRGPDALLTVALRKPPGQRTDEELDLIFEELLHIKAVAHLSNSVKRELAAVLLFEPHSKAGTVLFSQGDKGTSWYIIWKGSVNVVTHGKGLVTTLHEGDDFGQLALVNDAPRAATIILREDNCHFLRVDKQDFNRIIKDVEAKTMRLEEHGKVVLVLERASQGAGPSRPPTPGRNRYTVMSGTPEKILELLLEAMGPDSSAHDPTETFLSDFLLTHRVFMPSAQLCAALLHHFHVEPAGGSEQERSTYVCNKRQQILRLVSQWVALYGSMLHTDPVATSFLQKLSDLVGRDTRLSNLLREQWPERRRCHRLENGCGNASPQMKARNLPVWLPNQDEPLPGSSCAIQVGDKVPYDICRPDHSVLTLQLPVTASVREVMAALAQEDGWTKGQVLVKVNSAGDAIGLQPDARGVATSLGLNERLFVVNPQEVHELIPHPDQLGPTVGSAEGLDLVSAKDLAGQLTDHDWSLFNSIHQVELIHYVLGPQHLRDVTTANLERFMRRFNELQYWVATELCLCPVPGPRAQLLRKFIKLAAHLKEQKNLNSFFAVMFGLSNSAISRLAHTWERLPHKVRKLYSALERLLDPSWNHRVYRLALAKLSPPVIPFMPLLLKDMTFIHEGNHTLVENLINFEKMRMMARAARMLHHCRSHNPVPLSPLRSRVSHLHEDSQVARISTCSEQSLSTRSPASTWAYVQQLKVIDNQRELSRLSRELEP
# [2] = target: Rap guanine nucleotide exchange factor 4 (Homo sapiens) (UniProt Q8WZA2); assay: Confirmatory qHTS for agonist of cAMP-regulated guanine nucleotide exchange factor 4 (EPAC2) (AID 1645884); conditions: EPAC2 GEF activity, Rap1B-BODIPY-GDP fluorescence; series mostly up to 154 µM;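 note: nucleotide exchange releases bodipy-GDP from Rap1 and this lowers its fluorescence; nearly all actives have a fitted effect of over 65% in size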
# Sequence of Rap guanine nucleotide exchange factor 4 (Homo sapiens) (Q8WZA2 whole entry, looked up): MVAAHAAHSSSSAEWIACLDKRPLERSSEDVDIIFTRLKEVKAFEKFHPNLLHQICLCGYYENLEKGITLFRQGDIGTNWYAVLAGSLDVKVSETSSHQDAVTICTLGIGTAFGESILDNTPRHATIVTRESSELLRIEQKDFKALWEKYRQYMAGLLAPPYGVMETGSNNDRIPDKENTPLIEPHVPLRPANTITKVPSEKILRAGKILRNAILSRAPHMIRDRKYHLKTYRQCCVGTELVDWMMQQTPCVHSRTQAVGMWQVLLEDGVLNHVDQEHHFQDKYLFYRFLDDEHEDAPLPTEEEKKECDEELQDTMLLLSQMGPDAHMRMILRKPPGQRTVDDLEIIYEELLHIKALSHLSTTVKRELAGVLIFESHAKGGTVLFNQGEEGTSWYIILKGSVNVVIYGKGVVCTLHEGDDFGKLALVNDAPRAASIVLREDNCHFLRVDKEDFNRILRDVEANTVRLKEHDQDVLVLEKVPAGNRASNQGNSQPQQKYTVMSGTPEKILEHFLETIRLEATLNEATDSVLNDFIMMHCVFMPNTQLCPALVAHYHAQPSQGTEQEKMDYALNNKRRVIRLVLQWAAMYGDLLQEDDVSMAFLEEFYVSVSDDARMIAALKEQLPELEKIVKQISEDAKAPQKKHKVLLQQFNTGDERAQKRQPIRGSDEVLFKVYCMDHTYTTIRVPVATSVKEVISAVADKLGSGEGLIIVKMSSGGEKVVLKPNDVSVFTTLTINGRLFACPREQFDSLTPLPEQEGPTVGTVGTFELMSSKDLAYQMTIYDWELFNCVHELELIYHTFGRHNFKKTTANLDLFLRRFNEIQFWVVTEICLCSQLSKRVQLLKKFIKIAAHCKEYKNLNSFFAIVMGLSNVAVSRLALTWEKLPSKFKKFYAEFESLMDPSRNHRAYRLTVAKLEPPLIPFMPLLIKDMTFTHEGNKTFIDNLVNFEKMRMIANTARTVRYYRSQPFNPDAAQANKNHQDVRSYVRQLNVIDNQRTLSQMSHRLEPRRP
# [3] = target: Rap guanine nucleotide exchange factor 4 (Homo sapiens) (UniProt Q8WZA2); assay: Confirmatory qHTS for antagonist of cAMP-regulated guanine nucleotide exchange factor 4 (EPAC2) (AID 1645885); conditions: EPAC2 Rap1B-BODIPY-GDP exchange fluorescence, biochemical; series mostly up to 12.7 µM; note: nearly all actives have a fitted effect of over 25% in size; note: potency is the fitted concentration of half-maximal effect
# [4] = target: Rap guanine nucleotide exchange factor 3 (Homo sapiens) (UniProt O95398); assay: Counterscreen qHTS for antagonist of cAMP-regulated guanine nucleotide exchange factor 3 (EPAC1) (AID 1645888); conditions: Rap1B-BODIPY-GDP nucleotide exchange, fluorescence; series mostly up to 154 µM;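 note: fluorescence loss as bound BODIPY-GDP is released from Rap1B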
# Procedure, shortened: (§1)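 Measured: fluorescence of BODIPY-GDP bound to Rap1B, which falls as exchange proceeds. Conditions include 50 uM competing GDP, 5 and 30 min reads, and a later cAMP challenge for antagonist detection.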
# [5] = target: Rap guanine nucleotide exchange factor 3 (Homo sapiens) (UniProt O95398); assay: Counterscreen qHTS for agonist of cAMP-regulated guanine nucleotide exchange factor 3 (EPAC1) (AID 1645889); conditions: EPAC1 Rap1B-BODIPY-GDP exchange, fluorescence; series mostly up to 154 µM; note: nearly all actives have a fitted effect of over 40% in size
# Procedure, shortened: as §1
SMILES,Potency [1],activation [2],Potency [3],"activity change, negative = inhibition [4]",activation [5],Potency [2],Potency [4],Potency [5]
CCCCCC(=O)Nc1cccc(C2=NOC3(C2)C[C@@H](C(N)=O)N(C(=O)CC(c2ccccc2)c2ccccc2)C3)c1 (stereo not given in full),inactive,"9.87% [at 17.1 µM, percent relative to cAMP agonist control] (inactive)",inactive,-21.4% [at 30.8 µM] (inactive),34.5% [at 30.8 µM] (inactive),–,–,–
Cc1ccc(S(=O)(=O)N/N=C/c2cc(Br)ccc2O)cc1,inactive,–,inactive,–,–,inactive,inactive,inactive
CCN=C1S/C(=C\c2ccc(-c3cccc(C(=O)O)c3)o2)C(=O)N1CC,inactive,–,inactive,–,–,inactive,inactive,inactive
CSc1ccccc1C(=O)Nc1ccc(C)cc1C,inactive,"-2.17% [at 17.1 µM, percent relative to cAMP agonist control] (inactive)",inactive,-16.8% [at 30.8 µM] (inactive),-3.4% [at 30.8 µM] (inactive),–,–,–
O=C(CCC1N=C2c3ccccc3N=C(SCc3ccc(Cl)cc3)N2C1=O)NCc1cccs1 (stereo not given),inactive,–,inactive,–,–,inactive,inactive,inactive
CCOc1ccc2nc(NC3=NC(c4ccc(OC)cc4)CC(=O)N3)nc(C)c2c1 (stereo not given),inactive,"2.86% [at 17.1 µM, percent relative to cAMP agonist control] (inactive)",inactive,-8.36% [at 30.8 µM] (inactive),10.5% [at 30.8 µM] (inactive),–,–,–
COc1cc(/C=C2/SC(=S)N(c3c(C)n(C)n(-c4ccccc4)c3=O)C2=O)ccc1O,inactive,"9.4% [at 17.1 µM, percent relative to cAMP agonist control] (inactive)",inactive,-24.4% [at 30.8 µM] (inactive),11.7% [at 30.8 µM] (inactive),–,–,–
CCCCC(CC)C(=O)Oc1ccc(O)c(C(C)(C)C)c1 (stereo not given),inactive,"-3.79% [at 17.1 µM, percent relative to cAMP agonist control] (inactive)",inactive,0.29% [at 30.8 µM] (inactive),-16.7% [at 30.8 µM] (inactive),–,–,–
Cc1ccc(N(Cc2cccs2)C(=O)c2ccco2)cc1,inactive,–,inactive,–,–,inactive,inactive,inactive
Cc1nn(-c2ccccc2)c(C)c1-c1cc(C(=O)N/N=C/c2ccc(O)cc2)[nH]n1,inactive,"-7.34% [at 17.1 µM, percent relative to cAMP agonist control] (inactive)",inactive,-7.56% [at 30.8 µM] (inactive),9.11% [at 30.8 µM] (inactive),–,–,–
COC(=O)c1ccc2nc(-c3ccco3)c(Cc3ccc(OC)cc3C)n2c1,inactive,–,inactive,–,–,inactive,inactive,inactive
CCc1ccc(NS(=O)(=O)c2cc3c4c(c2)CCN4C(=O)CC3)cc1,inactive,–,inactive,–,–,inactive,inactive,inactive
CC(C)(C)c1ccc(C(=O)N/C(=C\c2cccc([N+](=O)[O-])c2)C(=O)Nc2cccc(C(=O)O)c2)cc1,inactive,"8.06% [at 17.1 µM, percent relative to cAMP agonist control] (inactive)",inactive,-17.2% [at 30.8 µM] (inactive),22.2% [at 30.8 µM] (inactive),–,–,–
CCOC(=O)C(C)Sc1nc(-c2ccco2)cc(C(F)(F)F)c1C#N (stereo not given),inactive,"0.901% [at 17.1 µM, percent relative to cAMP agonist control] (inactive)",inactive,-10.8% [at 30.8 µM] (inactive),0.691% [at 30.8 µM] (inactive),–,–,–
O=[N+]([O-])c1cc2oc3c(c2c(C=NCc2ccncc2)c1O)CCCC3,inactive,"1.74% [at 17.1 µM, percent relative to cAMP agonist control] (inactive)",inactive,-19.5% [at 30.8 µM] (inactive),15.1% [at 30.8 µM] (inactive),–,–,–
Cc1ccc(C)n1-c1ccc(C(=O)/C=C/N(C)C)cc1,inactive,"4.94% [at 17.1 µM, percent relative to cAMP agonist control] (inactive)",inactive,-17.3% [at 30.8 µM] (inactive),0.307% [at 30.8 µM] (inactive),–,–,–
CC(=O)Nc1ccc(S(=O)(=O)/N=C2/NC(=O)/C(=C\c3ccco3)S2)cc1,inactive,–,84.9 µM (active),–,–,inactive,inactive,inactive
Cc1oc2c(O)c(O)ccc2c(=O)c1-c1cnn(-c2ccccc2)c1,inactive,"2.28% [at 17.1 µM, percent relative to cAMP agonist control] (inactive)",inactive,-26.8% [at 30.8 µM] (inactive),28.8% [at 30.8 µM] (inactive),–,–,–

SMILES,Potency [1],activation [2],Potency [3],"activity change, negative = inhibition [4]",activation [5],Potency [2],Potency [4],Potency [5]
CC(NC(=O)COc1ccccc1-c1ccccc1)c1ccccc1 (stereo not given),inactive,–,inactive,–,–,inactive,inactive,inactive
CCc1nnc(NS(=O)(=O)c2ccc(N/C=C\C(=O)c3ccc4ccccc4c3)cc2)s1,inactive,"1.49% [at 17.1 µM, percent relative to cAMP agonist control] (inactive)",inactive,-10.2% [at 30.8 µM] (inactive),3.82% [at 30.8 µM] (inactive),–,–,–
CCCCCCn1nc(C(=O)OCC(=O)c2c(N)n(C)c(=O)n(C)c2=O)c2ccccc2c1=O,inactive,–,inactive,–,–,inactive,inactive,inactive
Cc1nnc(-c2ccco2)c2cn(-c3cccc(Br)c3)nc12,inactive,–,inactive,–,–,inactive,inactive,inactive
Cc1ccc2nc(-c3ccc(NC(=O)CSc4nccc(=O)[nH]4)cc3)sc2c1,inactive,–,inactive,–,–,inactive,inactive,inactive
Cc1ccc(S(=O)(=O)NC(=O)c2ccc(-c3ccc(C)c4ccccc34)o2)cc1,inactive,–,inactive,–,–,inactive,inactive,inactive
CCOc1cccc(C(=O)Nc2ccc3oc(Cc4ccc(Cl)cc4)nc3c2)c1,inactive,"0% [at 17.1 µM, percent relative to cAMP agonist control] (inactive)",inactive,-8.02% [at 30.8 µM] (inactive),18.7% [at 30.8 µM] (inactive),–,–,–
Cc1cccc(NC(=O)c2ccc(-n3cncn3)c([N+](=O)[O-])c2)c1,inactive,"2.79% [at 17.1 µM, percent relative to cAMP agonist control] (inactive)",inactive,-21.4% [at 30.8 µM] (inactive),23.9% [at 30.8 µM] (inactive),–,–,–
CCCOC(=O)c1c(NC(=O)C2C3C=CC(C3)C2C(=O)O)sc2c1CCC(C)C2 (stereo not given),inactive,"8.63% [at 17.1 µM, percent relative to cAMP agonist control] (inactive)",inactive,1.23% [at 30.8 µM] (inactive),40.1% [at 30.8 µM] (inactive),–,–,–
Cn1c(=O)c2c(SCc3cccnc3)nc(CC(C)(C)C)nc2n(C)c1=O,inactive,"6.82% [at 17.1 µM, percent relative to cAMP agonist control] (inactive)",inactive,-15.2% [at 30.8 µM] (inactive),9.84% [at 30.8 µM] (inactive),–,–,–
CC(C)C[C@H](NC(=O)C1(c2ccccc2)CCN(C(=O)OC(C)(C)C)CC1)C(=O)N1CCC[C@H]1C(=O)O,inactive,–,inactive,–,–,inactive,inactive,inactive
COc1ccc(/C=N\Nc2ccc([N+](=O)[O-])cc2)c(C(=O)O)c1OC,inactive,–,inactive,–,–,inactive,inactive,inactive
CCOC(=O)C1=C(C)NC(C)=C(C(=O)OCC)C1c1ccc([N+](=O)[O-])s1,inactive,–,inactive and 42.6 µM (active),–,–,inactive,inactive,inactive
CCO[C@@H]1OC(C(=O)N2CCN(Cc3ccc4c(c3)OCO4)CC2)=C[C@H](C2CCCCC2)[C@H]1CCCO,inactive,–,inactive,–,–,inactive,inactive,inactive
Cc1cccc(CN2C(=O)c3ccccc3Sc3ccc(C(=O)N4CCCC4)cc32)c1,inactive,–,inactive,–,–,inactive,inactive,inactive
COc1ccccc1NC(=O)CSc1sc2c(O)cc(=O)[nH]c2c1C#N,inactive,"3.66% [at 17.1 µM, percent relative to cAMP agonist control] (inactive)",inactive,0.384% [at 30.8 µM] (inactive),12.5% [at 30.8 µM] (inactive),–,–,–
CCOc1ccc(NC(=O)CN(C)S(=O)(=O)c2ccc(-c3ccc(=O)[nH]n3)s2)cc1,100 µM (active),–,inactive,–,–,inactive,inactive,inactive
